Consider 40 compounds from PubChem BioAssay (NCI).

Values joined by “and” are separate entries in the source; they are usually repeats but may differ in a detail not shown here. Equal entries are not always repeated. The panel holds about 83,000 compounds, 20% with a hit somewhere; the sample as a whole holds those more often.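 Single-dose data. Exposure time 48 hours. Values below 10 considered active.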 Active and inactive are the calls of the source.

The assay relates to HL-60(TB) leukemia. Nature of the assay: NCI-60 one-dose screen, 48 h (100 = growth as untreated, 0 = no growth, -100 = all killed). The following applies: 10 µM unless noted.
Take `CCN1CCOC1C(C)C` (stereo not given): the growth is 90% (inactive).
On to `Cc1ccccc1NC(=O)N/C(N)=N/c1nc(C)c(C)s1`, for which the growth was -2.57% (active).
The result for `C/C(=N/O)c1ccc(F)cc1` reads 102% (inactive); that for `CC1(C)CCCN1CCCN1c2ccccc2Sc2ccc(Cl)cc21`, 46% (inactive).
For `O=C(Nc1cccc(-n2ccc3c(NC(=O)c4ccccc4)nccc32)c1)c1cccc(C(F)(F)F)c1`, the growth is 0.531% (active).
`COP(=O)(OC)C(C)(C)CC(=O)CC(C#N)(C#N)C(C#N)C#N`: the growth is 103% (inactive).
As to `CC[C@]12C=CCN3CC[C@@]4(c5ccc(OC)cc5N(C)[C@H]4[C@@](O)(C(=O)OC)[C@@H]1OC(=O)CCC(=O)N[C@H](Cc1c[nH]c4ccccc14)C(=O)OC)[C@@H]32`, the growth is -25% [100 µM] (active).
In the case of `O=c1[nH]c2cc(Cl)c(Cl)cc2o1` it was 120% (inactive).
In the case of `CS(=O)(=O)c1ccc(-c2nc3cc(Cl)ccc3n2CC(=O)NO)cc1` it was 91.9% (inactive).
As to `CCn1c(SCC(=O)c2ccc(Br)cc2)nnc1-c1ccncc1`, the growth was 103% (inactive).
Turning to `O=C(Nc1ccc(Br)cc1)Nc1ccccc1Cl`, the growth is 70.7% (inactive).
The result for `CC(=O)OC[C@]1(C)C=C2C(=O)[C@](C)(O)C3(CC3)C(C)=C2[C@H]1OC(C)=O` reads 96.4% (inactive); that for `Br/C(=N\Nc1nn[nH]n1)c1ccccc1`, 103% (inactive).
Turning to `COc1cc2c(cc1OCCCOc1ccc(-c3cc4ccccc4c4ccccc34)cc1)N=C[C@@H]1CCCN1C2=O`, the growth is -11.8% (active).
The result for `CC(C)(C)n1cc(-c2ccnc(NCCNS(=O)(=O)c3cccc4ccccc34)c2)c(-c2cccc(F)c2)n1` reads -52.3% (active); that for `O=C(N=Nc1c(O)[nH]c2ccc(F)cc12)c1cc2ccccc2[nH]1`, 79.3% (inactive).
For the compound `Cc1c(-n2nnc(-c3nc4ccccc4s3)c2N)c(=O)n(-c2ccccc2)n1C`, the growth was 99.2% (inactive).
On to `COc1ccc(C(=O)c2cc(C)c(OC)c(C)c2)c(OC)c1N(C(=O)C(Cl)Cl)C(=O)C(Cl)Cl`, for which the growth was -32% (active).
As for `COc1cccc(Cn2c(-c3nonc3NC(C)=O)nc3ccccc32)c1`, the growth was -2.59% (active).
Consider `CN(C)CCNc1nc2ccccc2c2c(=O)c3ccccc3sc12`, for which the growth was 9.19% (active).
For the compound `CNC(=O)Cc1nc(-c2cccc(NS(=O)(=O)c3c(F)cccc3F)c2F)c(-c2ccnc(Nc3ccccc3)n2)s1`, the growth was 57.8% (inactive).
The result for `O=C(O)CCCCCCCCCCCCCCC(=O)O` reads 102% (inactive).
As for `COc1ccc2[nH]cc(-c3nc(-c4cn(C)c5c(Cl)nccc45)cs3)c2c1`, the growth was 30.5% (inactive).
For `CCCCCCCCCCCCCCCCSC(=NCC)NCC`, the growth was -59.1% (active).
In the case of `CCNc1cc(-c2cccc(OC(F)(F)F)c2)nc2ccc(N3CCCC3)cc12` it was -47.1% (active).
In the case of `COc1ccc(C(=O)C(O)c2ccc(OC)cc2)cc1` (stereo not given) it was 97.2% (inactive) and 94.5% (inactive); in that of `CNC(=O)c1cc(Oc2ccc(NC(=O)Nc3ccc(Cl)c(C(F)(F)F)c3)cc2)ccn1`, -35.3% (active) and 23.3% (inactive).
The result for `NC1CCC(Nc2nc(NCc3ccc(-c4cccs4)nc3)c3ncn(C4CCCC4)c3n2)CC1` (stereo not given) reads -29.7% (active); that for `COc1ccc(/C=C2/SC(=S)NC2=O)c(OC)c1OC`, 83.8% (inactive); that for `C=CCn1c(C)nc2cc(Nc3nc(Nc4ccc5nc(C)n(CC=C)c5c4)c4ccccc4n3)ccc21`, -52% (active).
As to `O=C(/C=C/c1cc2ccccc2[nH]c1=O)/C=C/c1cc2ccccc2[nH]c1=O`, the growth is 24.7% (inactive).
The result for `Cn1c(=O)c2[nH]c(CCCCC(=O)O)nc2n(C)c1=O` reads 60.6% (inactive); that for `c1ccc2c(c1)oc1c3c(ccc12)NCCC3`, 91.8% (inactive).
Consider `CCN(CC)CCCN1C(=O)c2c(c(C)c3c(oc4cc(O)ccc43)c2C)C1=O`, for which the growth was -47.9% (active).
The result for `COC(=O)c1c2c(c(C)[n+]([O-])c1C)C(=O)C=C(NCc1ccc(F)cc1)C2=O` reads -29.4% (active).
The result for `CCC(=O)N1C/C(=C/c2ccc(Cl)cc2)C(=O)/C(=C/c2ccc(Cl)cc2)C1` reads 4.88% (active).
In the case of `O=[N+]([O-])C1C(c2ccccc2)C12c1ccccc1-c1ccccc12` (stereo not given) it was -30.6% (active).
Consider `CC(=O)Oc1c(Cl)c(Cl)c(Cl)c(Cl)c1Cl`, for which the growth is 82.2% (inactive).
`CC(C)CCC[C@@H](C)[C@H]1CC[C@H]2[C@@H]3CC=C4C[C@@H](C(C(=O)O)C(=O)O)CC[C@]4(C)[C@H]3CC[C@]12C`: the growth was -44.4% (active).
Take `COc1cc(Nc2ccnc3ccc(Br)cc23)cc(OC)c1OC`: the growth was 24.8% (inactive).
